Screening results from PubChem BioAssay.
Ba/F3 V617F tox: reduced viability of JAK2V617F-dependent Ba/F3 cells, primary screen, JAK2V617F inhibitor project, cell-based, Ba/F3 EpoR-JAK2V617F, luminescence; ATP luminescence; inhibition, % at 5.6 µM; actives 1.1% (n = 220,000); AID 1446, 2008;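 active = inhibition above the campaign mean plus 3 SD over all tested compounds, cut at about 24% in these data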;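 note: cytokine-independent growth of Ba/F3 cells driven by EpoR plus mutant JAK2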
APP 5UTR inh: inhibitors of APP translation via 5'UTR reporter, primary screen, APP 5'UTR luciferase, SH-SY5Y cells; SH-SY5Y APP 5'UTR-luciferase reporter, luminescence; inhibition, % at 2 µM; actives 0.82% (n = 190,000); AID 1285, 2008;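 active = inhibition above a set limit, derived from the sample mean plus 3 SD, cut at about 45% in these data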
IEC-6 cytotox: cytotoxicity in IEC-6 intestinal epithelial cells, primary screen, cytotoxicity control for KLF5 inhibitor project, cell-based, luminescence; IEC-6 cytotoxicity, luminescence viability; inhibition, % at 5 µM; actives 0.78% (n = 290,000); AID 1825, 2009; in the data active = inhibition above about 22%
BaF3 parental: parental Ba/F3 cell viability inhibition, counter-screen for JAK2V617F inhibitor project, murine pro-B, CellTiter-Glo luminescence. inhibition, % at 5.6 µM. actives 1.1% (n = 220,000). CellTiter-Glo ATP luminescence;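 active = inhibition above a per-campaign cutoff, the mean inhibition of all tested compounds plus 3 SD, cut at about 27% in these data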
KLF5 inhibitor: KLF5 expression inhibitors, primary screen, DLD-1 cells, luminescence; DLD-1 KLF5 promoter-luciferase reporter; inhibition, % at 5 µM; actives 0.23% (n = 290,000);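 active = inhibition above a per-plate limit of that plate's mean compound inhibition plus 3 SD, cut at about 60% in these data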;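 note: higher means less KLF5 promoter-driven luciferase light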
aSyn UTR inh: MLPCN primary screen, SNCA 5' untranslated region; inhibition, % (tested at 7.5 µM); alpha-synuclein 5'UTR reporter, inhibitor activity; actives 0.82% (n = 300,000); AID 1813, 2009; in the data active = inhibition above about 60%;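 note: H4 neuroglioblastoma cells stably carrying SNCA 5'UTR luciferase fusion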
BaF3 tox 2: parental Ba/F3 cell viability inhibition, counter-screen for JAK2V617F inhibitor project, murine pro-B, CellTiter-Glo luminescence. inhibition, % at 5.6 µM. cells kept alive by added IL-3. shares compounds with Ba/F3 V617F tox. actives 31% (n = 580);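 active = cell growth inhibition above the hit limit set in the earlier mutant JAK2 cell screen, cut at about 27% in these data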
JAK2V617F confrm: viability loss in Ba/F3 EpoR-JAK2V617F cells, confirmation, JAK2V617F inhibitor project, cell-based, luminescence, triplicate; shares compounds with Ba/F3 V617F tox; CellTiter-Glo luminescence; inhibition, % at 5.6 µM; actives 66% (n = 580);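 active = mean inhibition above the hit cutoff derived in the earlier primary screen, cut at about 25% in these data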;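 note: higher means lower luminescence from reduced cell ATP and viability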
Each line names hits and unclear results; the compound was inactive in the other large screens (follow-up assays come after a bar, where shown). Shown are actives, neighbours in structure and some others; about 2.1% of the full set was active somewhere.

CCC(C)[C@@H](NC(=O)OC(C)(C)C)c1nnc(S(=O)(=O)Cc2cccc(C)c2)o1 (stereo partly specified)	Ba/F3 V617F tox 25.9 | BaF3 tox 2 inactive | JAK2V617F confrm 65.8
CCCOc1ccc2ccccc2c1/C=N/n1c(C)nnc1-n1nc(C)cc1C	Ba/F3 V617F tox 24 | BaF3 tox 2 55 | JAK2V617F confrm 66
O=C(NN=C1CCCCCC1)c1ccncc1	none (no result: Ba/F3 V617F tox, APP 5UTR inh, BaF3 parental, aSyn UTR inh)
Cc1ccc(-n2nc3c(=O)n(CCCC(=O)NCc4cccc(Cl)c4)nc(C)c3c2C)cc1	none (no result: Ba/F3 V617F tox, APP 5UTR inh, BaF3 parental)
Cc1ccc(S(=O)(=O)NCc2ccc(C(=O)N(C)CCC#N)cc2)cc1	Ba/F3 V617F tox 92.8 (no result: APP 5UTR inh) | BaF3 tox 2 inactive | JAK2V617F confrm inactive
Nc1ccc(C(=O)OCC(=O)N2c3ccccc3Sc3ccccc32)cc1[N+](=O)[O-]	none (no result: aSyn UTR inh)
O=C1N(Cc2cccc(Cl)c2)C[C@@H]2C[C@@H](c3ccc4nonc4c3)N3CCC[C@@]123	none
Cc1nc2c(-c3ccc(F)cc3)c(C)nn2c(C)c1CCC(=O)Nc1ccccc1F	Ba/F3 V617F tox 79 (no result: APP 5UTR inh) | BaF3 tox 2 inactive | JAK2V617F confrm inactive
CCCc1cnc(N2CCN(C(=O)c3ccccc3)CC2)nc1	none (no result: Ba/F3 V617F tox, APP 5UTR inh, BaF3 parental)
COc1cc(NC(=O)c2ccccc2Cl)c2ncccc2c1	none (no result: Ba/F3 V617F tox, APP 5UTR inh, BaF3 parental)
N=c1c2c3c(sc2ncn1Cc1ccco1)CCCCC3	Ba/F3 V617F tox 24.6 | BaF3 tox 2 inactive | JAK2V617F confrm inactive
CCCCn1c(SCC(=O)c2ccc(O)c(O)c2)nc2ccsc2c1=O	Ba/F3 V617F tox 39.9 | BaF3 tox 2 31.5 | JAK2V617F confrm 88.3
[O-][N+]1=c2ccc(Nc3ccccc3)cc2=NC12CCCCC2	Ba/F3 V617F tox 42.0 | BaF3 tox 2 inactive | JAK2V617F confrm 98.0
CC(=O)c1ccc(N2CCN(C(=O)c3ccc4ccccc4n3)CC2)cc1	Ba/F3 V617F tox 75.6 | BaF3 tox 2 inactive | JAK2V617F confrm inactive
NC(=O)c1cccc(CS(=O)(=O)c2ccc(Cl)cc2)c1	none (no result: Ba/F3 V617F tox, APP 5UTR inh, BaF3 parental)
CCN(CC)CCCNC(=O)c1cc(-c2ccc(Cl)cc2)on1	Ba/F3 V617F tox 24.0 | BaF3 tox 2 inactive | JAK2V617F confrm inactive
O=S(=O)(c1ccccc1)[C@@]1(c2ccc(Br)cc2)C[C@@H]2ON=C(c3ccccc3)[C@@H]2C1	none (no result: Ba/F3 V617F tox, APP 5UTR inh, IEC-6 cytotox, BaF3 parental, KLF5 inhibitor)
O=C(c1nnsc1S(=O)(=O)c1ccc(Cl)cc1)N1CCOCC1	Ba/F3 V617F tox 75.6 | BaF3 tox 2 45.2 | JAK2V617F confrm 74.8
CCCn1cnc2c(=S)nc(N)[nH]c21	none (no result: APP 5UTR inh)
COc1ccc(C2c3ccc4ccccc4c3Oc3ncn(CCCO)c(=N)c32)cc1OC (stereo unspecified)	Ba/F3 V617F tox 81.3 (no result: APP 5UTR inh) | BaF3 tox 2 inactive | JAK2V617F confrm inactive
CCOC(=O)N1CCN(c2c(F)cc3[nH]c(=S)[nH]c3c2Br)CC1	Ba/F3 V617F tox 27.8 | BaF3 tox 2 inactive | JAK2V617F confrm 25.3
C=C(C)COc1ccc(-c2[nH]ncc2-c2ccccc2OC)c(O)c1	none
CN(C)c1ccc(C(=O)c2ccccc2C(=O)O)cc1[N+](=O)[O-]	none
COCCn1c(=S)[nH]c2cc(C(=O)N3CCN(c4ccc(F)cc4)CC3)ccc2c1=O	Ba/F3 V617F tox 51.0 | BaF3 tox 2 inactive | JAK2V617F confrm inactive
COc1ccc(N2CCc3c(C)nc4c(OC)cc(OC)cc4c32)c(OC)c1	Ba/F3 V617F tox 48 | BaF3 tox 2 inactive | JAK2V617F confrm 64
Cc1ccccc1C(=O)Nc1ccc(-c2nc3ccc(C(=O)c4ccccc4)cc3[nH]2)cc1	none
Fc1cccc(CNc2ncnc3cc(Cl)ccc23)c1F	none (no result: Ba/F3 V617F tox, APP 5UTR inh, BaF3 parental)
Cc1cccc(CN(C(=S)Nc2c(C)cccc2C)c2cccnc2)c1	Ba/F3 V617F tox 102.5 | BaF3 tox 2 inactive | JAK2V617F confrm inactive
COc1ccc(-n2ncc3c2CC(C)(C)CC3NC(=O)c2ccoc2C)cc1 (stereo unspecified)	none (no result: Ba/F3 V617F tox, APP 5UTR inh, BaF3 parental)
Cc1c(C)n(Cc2ccc(F)cc2)c2ccc(C(=O)NCCCN3CCOCC3)cc12	none (no result: Ba/F3 V617F tox, APP 5UTR inh, BaF3 parental)
